In ChEMBL document CHEMBL3988442, “University of Dundee, Small-Polar-MMV Screening Library” (2021):
The whole screen tested about 48,000 compounds, of which about 13,000 (27%) showed an effect of 50% or more. The list shows a part of the results.

Test system: Wolbachia pipientis
Assay: Anti-Wolbachia Cell-Based Screen
Format: functional
Set-up: scale not given: in the data most compounds retested in dose-response had high values
Conditions: 5 µM

SMILES | Percent Effect [%]
O=C(O)C(F)(F)F.O=C(c1cccnc1)N1CCC2(CCN(C(=O)N3CCCC3)CC2)C1 | 121.5
Cc1nn(-c2ccccc2)nc1C(=O)NCC(c1ccco1)N(C)C (stereo not given) | -4.253
COCCCNS(=O)(=O)c1ccc(N2CCCCS2(=O)=O)cc1 | 124.1
Cc1cc(CN(C)C(=O)NCc2ccnc(OC3CCCC3)c2)no1 | 7.98
COc1ccc(C2=CCN(C(=O)C3CCCN(C(C)=O)C3)CC2)cc1 (stereo not given) | 109.7
COC(=O)[C@@H]1C[C@@H](NC(=O)CN2C(=O)N(C)Cc3ccccc32)CN1C | -9.28
O[C@@H]1C[C@@H](c2nc(-c3ccccc3)no2)N(Cc2ccncc2)C1 | -6.257
Cc1cc(C)n(C2CCCN(C(=O)C3=NN(C)C(=O)CC3)C2)n1 (stereo not given) | -1.412
O=C(O)c1ccccc1-c1ccc(CN2CCC(CO)CC2)cn1 | 112.1
Cc1ccccc1CC(=O)N1CCc2c(ncnc2N2CCOCC2)C1 | 2.572
CN(C)CC1CSCCCN1C(=O)Nc1ccc(C(C)(C)C)cc1 (stereo not given) | -13.3
CCn1cc(-c2c(C)c(C3CCOC(C)(C)C3)nc(N)c2C#N)cn1 (stereo not given) | 115.2
Cn1cnc2c1CCN(CCCOc1ccc(S(C)(=O)=O)cc1)C2 | -0.429
CC(C)(O)CCc1ccc(C(=O)NCCC2CCOC2)cc1 (stereo not given) | -23.58
O=C(NCCN1CCOCC1)c1cc(-c2ccccc2Cl)[nH]n1 | 0.5934
CCN(CC)C(CNS(=O)(=O)NCc1ccccc1)c1ccco1 (stereo not given) | -8.171
CC(=O)N(Cc1noc(C)n1)C1CCN(Cc2ccccc2C#N)C1 (stereo not given) | -0.5328
CCNS(=O)(=O)C1CCN(C(=O)c2ccc(CC)o2)C1 (stereo not given) | 1.453
CC(C)c1cc(C(=O)N2CCc3ccccc3C2C(=O)O)nn1C (stereo not given) | 7.9
CCN(CC1CCCO1)C(=O)Nc1cccc(Cl)c1OC (stereo not given) | 103.8
CCOCC(O)CN1CCN(C(=O)c2ccccc2F)CC1 (stereo not given) | 82.64
O=C(O)C(F)(F)F.OCCOCc1n[nH]c2c1CN(Cc1ccccn1)C2 | -2.311
Cn1cc(C(=O)N2CCCC(Cc3nccs3)C2)cn1 (stereo not given) | -5.021
O=C(CCc1ccncc1)Nc1ccc(OCC2CCOCC2)cc1 | 5.919
Cc1csc(CN2CC[C@H]3C[C@H](c4nnc(C)[nH]4)O[C@@H]3C2)n1 | 1.224
CN1C(=O)CC(c2ccncc2)C12CCN(c1ncccn1)CC2.O=C(O)C(F)(F)F (stereo not given) | -40.6
O=C1NC(c2ccccc2)=N[C@@]12CC[C@@H]1CN(Cc3nccs3)C[C@@H]12 | -1.68

SMILES | Percent Effect [%]
Cc1noc(C)c1CNCc1nn(-c2ccccc2)c2c1CCC2 | -8.034
O=C(N[C@@H]1CN(Cc2ccc3c(c2)OCO3)[C@@H]2CCCO[C@@H]21)C1CC1 | -19.8
Cc1nc(O)cc(CCNc2nc(N(C)C)nc(C)c2C)n1 | 19.28
CC1CN(C)CCN1C(=O)c1cccn1Cc1cccs1 (stereo not given) | -1.596
NC(=O)c1ccc(C(=O)N(Cc2ccc(O)cc2)CC2CC2)cc1 | -2.707
COCCNC(=O)CCNc1ccc(Cl)cn1 | -1.356
Cc1ccc(F)cc1S(=O)(=O)N1C[C@@H](C)[C@@](C)(O)C1 | -12.21
COc1cc(OC)cc(C2(O)CCN(Cc3ncc(C)o3)CC2)c1 | 10.39
CC(C)(C)Nc1c(C2CCN(C(=O)C3CC3)CC2)nc2ccccn12 | 95.08
Cc1ncsc1CN1CCN(C)C2(CCC(=O)N(CCO)CC2)C1 (stereo not given) | -3.684
O=C(CCc1ccccc1F)N1CCC(Nc2cccnn2)CC1 | 101.4
CS(=O)(=O)N1CCOC2(CCCN(c3cnccn3)C2)C1.O=C(O)C(F)(F)F (stereo not given) | -3.383
Cc1cc(OCC(=O)N2CCCC(c3noc(C)n3)C2)no1 (stereo not given) | 0.3444
Cc1ccc(OCC(=O)NCc2sccc2C)nc1 | -2.294
CCN(CC)c1ccc(NS(=O)(=O)c2cccnc2)cn1 | 2.803
COc1ncnc(N(C)C)c1NC(=O)Cc1cc(F)ccc1F | -32.31
Cn1ccnc1C1CCCN(C(=O)c2cc(F)cc(F)c2)C1 (stereo not given) | 106.9
CC1CCCN(C(=O)Cn2cc(I)cn2)C1 (stereo not given) | 2.299
CN1CC2(CCCN(Cc3cccc(CCN)c3)C2)OC1=O (stereo not given) | 105.3
CCCS(=O)(=O)N1C[C@@H]2CC[C@H](C1)N(Cc1cscn1)C2=O | -56.87
Cc1nc2ccccc2nc1CN1CCCC(Cn2cncn2)C1 (stereo not given) | -7.654
CS(=O)(=O)N1CCCC12CCCN(c1nccs1)C2 (stereo not given) | 4.667
Cc1noc(C)c1-c1nc(C2CCCN(C(=O)CN)C2)ccc1CO (stereo not given) | 107.5
CC(C)N1CCC2(CC1)CN(C)C(=O)C[C@H]2C(F)(F)F | -3.989
Cc1cccc(N2CCN(CCNC(=O)c3ccnn3C)CC2)c1 | 20.06
CC1Cc2ccccc2N1C(=O)Cn1nc(-c2cccs2)cc(N)c1=O (stereo not given) | 146.8
CN(C)CCOCc1ncn2c1CN(c1ncc(F)cn1)CCC2.O=C(O)C(F)(F)F | -8.613

SMILES | Percent Effect [%]
COc1ccccc1S(=O)(=O)N1CCC2(CC1)OCCCC2O (stereo not given) | 6.351
Cc1nnc(NCc2ccccc2Cl)c(C#N)c1C | 4.284
CN(C)CCN1CCO[C@H]2CCN(C(=O)c3cccs3)CC[C@@H]21.O=C(O)C(F)(F)F.O=C(O)C(F)(F)F | -1.673
CN1C(=O)CC(C(=O)O)C12CCN(Cc1ccc(Cl)c(F)c1)CC2 (stereo not given) | -9.63
COc1ccc(C(=O)O)cc1-c1cccc2c1CCNC2 | 99.52
COCC(C)NS(=O)(=O)c1ccc(Br)cn1 (stereo not given) | -13.48
O=C(Cn1cccc2cc(-c3ccc(F)cc3)nc1-2)N1CCC(O)CC1 | 121.3
Cc1cc(C)n(NC(=O)c2cccc3c2OCC3)c(=O)c1 | -19.93
O=C1CC2(CCN(C(=O)c3ccccn3)CC2)Oc2c(Cl)cc(Cl)cc21 | 107.9
CS(=O)(=O)N1CC2(CCCN2Cc2ccc(Cl)cc2)Cc2ccccc21 (stereo not given) | 113.6
CC(C)N(Cc1cnn(C)c1)CC1CCCN(S(C)(=O)=O)C1 (stereo not given) | 7.104
Cc1nc(C2CCCNC2)cc(N2CCc3nc(N)sc3C2)n1 (stereo not given) | -10.94
Cc1nn(C)c(C)c1NC(=O)CN1CCCC1c1noc(C(C)C)n1 (stereo not given) | -6.278
CN(C)c1nc(N)nc(CN2CCCC2c2cccs2)n1 (stereo not given) | 99.23
Cc1cc(C2CCCN2C(=O)NCc2cccnc2OC(C)C)on1 (stereo not given) | 10.48
COc1ccc(N(CCC(N)=O)C(=O)CSc2ccc(F)c(F)c2)cc1 | 6.569
Cn1cccc1C(O)CNS(=O)(=O)c1ccccc1Br (stereo not given) | 6.296
c1cnn([C@@H]2CN(Cc3nccs3)[C@@H]3CCCO[C@@H]32)c1 | -0.08077
Cc1sc(-c2ccco2)nc1C(=O)N1CCCC1Cn1cccn1 (stereo not given) | 99.48
O=C(Cn1cnnn1)NCC1(O)CCCc2ccccc21 (stereo not given) | -5.769
CC(=O)N1CCN(CCNc2snc(Cl)c2C#N)CC1 | 4.799
COCCN(CC(N)=O)CC1CCCN(C2Cc3ccccc3C2)C1 (stereo not given) | -0.9874
C=C(C)COc1cccc(C(=O)NCCCc2nnn[nH]2)c1 | 109
Cn1cnc2c1C(C(=O)N1CCCC1)N(S(C)(=O)=O)CC2 (stereo not given) | 3.413
CSc1[nH]nc(NC(=O)c2ccncc2)c1C#N | 113.4
COc1cccc(CC(=O)N2CC[C@H]3[C@@H]2CCC(=O)N3C)c1 | -18.88
CN1C(=O)[C@H](OC(N)=O)[C@@H](C(=O)Nc2ccccc2)C12CCNCC2 | 104.3

SMILES | Percent Effect [%]
Cc1noc(-c2ccc(N3CCCC(C(N)=O)C3)nc2)n1 (stereo not given) | -1.352
CC(C)(C)C(=O)NCC(=O)NCC1CCCS1 (stereo not given) | -13.47
CC(C)CC1SCC(=O)Nc2c1cnn2C(C)C (stereo not given) | 1.479
Cc1ncc(-c2ccccn2)c(CCNC(=O)C2CCCC2)n1 | 121.3
Cc1cnc(N2CCCC3(COCCN(c4ccc(C)nn4)C3)C2)nc1 (stereo not given) | 111.1
CC(C)Nc1ncccc1C(=O)NCc1ncc[nH]1 | 7.716
O=C1CC2(CCCCN2C(=O)c2ccccc2)CN1CC1CC1 (stereo not given) | 79.38
Cc1nn(C)c(Cl)c1C1CCCN1C(=O)c1ccc2nncn2c1 (stereo not given) | -0.8221
COc1ccc2c(C)nc(N3C[C@@H](C)O[C@@H](C)C3)nc2c1 | -4.468
Cc1nc(C)n(C2CCCN(C(=O)c3ccccc3C)C2)n1 (stereo not given) | 3.222
CCOCc1nc2c(c(N3CC=CC3)n1)CCN(C1CCOCC1)CC2 | -25.57
Cc1ccc(O)c(CN2CCn3nc(C(=O)N4CCCC4)cc3C2)n1 | -10.87
CCc1cc(N2CCC(NCc3ccc(C)o3)CC2)ncn1 | 91.75
N#Cc1nccnc1N1CCC(COCc2ccccc2)C1 (stereo not given) | -0.4127
CCC[C@@H](NC(N)=O)C(=O)N1CCc2ccccc2CC1 | 5.215
Cc1cccc2c(CCNC(=O)NCC[S+](C)[O-])c[nH]c12 (stereo not given) | -10.94
Cc1cc(N(C)Cc2cc(C(C)(C)C)n[nH]2)nc(-c2cccnc2)n1 | -3.665
C[C@@H]1CN(C(=O)CCc2cnn(C)c2)CC[C@@]1(O)C1CCOCC1 | -4.294
CSCc1cccc(S(=O)(=O)N2CCSCC2)c1 | 9.116
Cc1cccnc1CN1CCN(C(=O)c2ccn(C(C)(C)C)c2)CC1 | 140.1
CCc1noc(C)c1C(=O)NCc1ccccn1 | -15.45
CC(=O)Nc1nc(C(=O)N2CCCC(n3ccnc3)C2)cs1 (stereo not given) | -0.04658
COc1ccc(Br)cc1Cn1nc(C(N)=O)ccc1=O | 5.156
Cc1noc2ncc(C(=O)N3CCCC3c3cnn(C)c3)cc12 (stereo not given) | 9.393
